TSHR agonist: qHTS Assay for Agonists of the Thyroid Stimulating Hormone Receptor; Thyrotropin receptor (Homo sapiens), P16473; Potency, µM (doses to about 57.1 µM), for the others: top-dose activation, most hits filed as activators; HEK293-CNG-TSHR cells (CNG channel as cAMP sensor), membrane potential dye, cAMP; 73,000 compounds, 0.48% hits; active = well fitted activation curve with a large enough effect in the main read-out, with a control signal flat, not every such curve was filed as active; inconclusive = small, poorly fitted or top-dose-only effect, or a change in a side signal; inactive = no such curve, though single readings can be large or run the other way; % of control where 0% means no effect;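 also: the control signal comes from parental cells without the receptor; potency is read from the fitted curve at half-maximal effect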
Target sequence (P16473 whole entry, looked up): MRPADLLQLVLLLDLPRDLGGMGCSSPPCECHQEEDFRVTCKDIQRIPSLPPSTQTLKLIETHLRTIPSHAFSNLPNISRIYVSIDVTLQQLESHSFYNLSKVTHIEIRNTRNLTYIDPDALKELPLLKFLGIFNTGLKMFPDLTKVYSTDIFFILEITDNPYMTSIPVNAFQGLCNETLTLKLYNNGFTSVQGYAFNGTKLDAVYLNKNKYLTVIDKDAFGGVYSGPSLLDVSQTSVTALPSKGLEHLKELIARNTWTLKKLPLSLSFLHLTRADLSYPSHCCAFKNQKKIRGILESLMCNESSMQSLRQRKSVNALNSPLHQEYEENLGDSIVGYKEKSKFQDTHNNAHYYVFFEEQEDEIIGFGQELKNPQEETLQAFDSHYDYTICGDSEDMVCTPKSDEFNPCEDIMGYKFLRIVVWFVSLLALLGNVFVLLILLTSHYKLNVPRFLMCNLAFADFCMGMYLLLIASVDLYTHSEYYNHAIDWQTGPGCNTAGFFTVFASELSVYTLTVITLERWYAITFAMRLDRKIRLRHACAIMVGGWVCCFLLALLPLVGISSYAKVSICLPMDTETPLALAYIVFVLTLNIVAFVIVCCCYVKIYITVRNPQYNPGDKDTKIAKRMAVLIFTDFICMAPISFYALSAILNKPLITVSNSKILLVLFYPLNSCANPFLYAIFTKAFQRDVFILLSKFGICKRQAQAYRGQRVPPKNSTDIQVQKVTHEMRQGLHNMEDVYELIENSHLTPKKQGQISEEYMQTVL
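HEK 293 cells stably expressing TSHR and a modified CNG channel, with CNG-only parental cells as counterscreen, were preloaded 60 min at room temperature with membrane potential dye containing 100 uM RO 20-1724. Compound exposure was 30 min, and depolarization was read as fluorescence at 590 nm.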
UbGFP stabilizer: Ubiquitin-GFP Assay. Potency, µM (highest dose often 45.9 µM), for the others: at the top dose activation (GFP accumulation), actives largely listed as activators. 67,000 tested, under 10 active. Ubiquitin-GFP reporter cells, proteasome inhibition, GFP fluorescence; response scale: untreated = 0%, 10 µM MG-132 = 100%; active = well fitted activation curve with a large enough effect, not every such curve was filed as active; inconclusive = small, poorly fitted or top-dose-only effect, or another doubt; inactive = no such curve, though single readings can be large or run the other way; also: potency is read from the fitted curve at half-maximal effect
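U2OS cells stably expressing ubiquitin(G76V)-GFP, seeded overnight in 0.5% FBS medium, were exposed to compounds (qHTS, 46 uM to 2.9 nM) for 4 hr at 37 °C. GFP-positive cells were counted by laser cytometry (488 ex/515 em), normalized between basal and 10 uM MG-132.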
HEK293 cAMP cs: qHTS Assay for Agonists of the Thyroid Stimulating Hormone Receptor: Activators of Intracellular cAMP Concentrations in Parental HEK 293. 73,000 compounds, 2.5% hits. Potency, µM (series often up to 57.1 µM), without a hit: at the top dose activation, actives largely listed as activators. parental HEK293 CNG cAMP sensor, membrane potential fluorescence. AID 938, 2007; also: potency is read from the fitted curve at half-maximal effect; % of control where 0% means no effect; nearly all actives have a fitted effect of over 55% in size
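Counterscreen for endogenous-receptor signalling: CNG-channel HEK 293 cells report cAMP rise by membrane depolarization. After 60 min dye equilibration with 100 uM RO 20-1724, compounds incubated 30 min before bottom-read fluorescence at 590 nm.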
HBB splicing: qHTS Assay for Modulators of Hemoglobin Beta Chain Splicing; HBB splicing reporter cell assay, activation; EGFP reporter with mutant IVS2-654 intron; response scale: normalised to 500 nM splice-correcting PNA; Potency, µM (titrated, usually from 46.1 µM), for inactives: at the top dose activation, most hits filed as activators; 65,000 compounds, 0.06% hits; also: potency is read from the fitted curve at half-maximal effect; 0% is about no effect
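Compounds were applied for 2 days to HeLa EGFP-654 cells, 500/well in Optimem with 2% FCS. The reporter's EGFP is disrupted by mis-splicing of beta-globin intron IVS2-654. Readout: summed well GFP fluorescence from 488 nm laser scanning; reference was 500 nM antisense […] 654 PNA.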
GFP derepression: qHTS Assay for Epigenetic Modulators. mouse C127i GFP locus derepression, cytometry, 30 h. Potency, µM (highest dose often 46.1 µM), for inactives: top-dose GFP derepression (activation). 68,000 compounds, 0.09% hits. AID 597, 2007; also: % of control where 0% means no effect
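Locus derepression in mouse mammary C127i cells whose integrated CMV-GFP reporter is normally silent; GFP expression after 30 h compound treatment was quantified by counting fluorescent cells.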
* marks the source's active call; other numbers are inactive results; ? = inconclusive; . = no result given; [ ] = another dose, or the depositor's remark. Rows were chosen to be rich in hits. Some 3% of all compounds tested hit in one or more screens of this group. Unless noted, calls follow the shape of the dose curve; as a rule, active = well fitted curve in the direction sought with a large enough effect; inconclusive = small, poorly fitted or top-dose-only effect, or another doubt; inactive = no such curve, though single readings can be large; an effect the other way counts as inactive or inconclusive.

SMILES	TSHR agonist	UbGFP stabilizer	HEK293 cAMP cs	HBB splicing	GFP derepression
O=C(c1cccc(F)c1)N1CCN(c2cccc(Cl)c2)CC1	9%	-2%	13%	-2%	-3%
CCC[C@@H]1C[C@@]1(CCC)[C@@H](NP(=O)(c1ccccc1)c1ccccc1)c1ccc(C(=O)OC)cc1	?	.	13µM*	-1%	.
COc1cccc(Cn2c(Oc3ccccc3)nc3c2c(=O)n(C)c(=O)n3C)c1	.	.	.	.	-4%[20.6 µM]
O=C(Nc1ccc2c(c1)OCO2)C1CC(c2ccccc2Cl)=NO1 (stereo not given)	8%	0%	8%	-2%	0%
Cc1ccc(CC(=O)N2CCC(c3nc4c(nnn4Cc4ccccc4)c(=O)[nH]3)CC2)cc1	1%	-5%	8%	0%	.
CCN1CCN(C(=O)C2CCN(C(=O)c3cc4sccc4n3CC)CC2)CC1	6%	-5%	9%	0%	7%
Cc1noc(C)c1-c1nc(NCc2cccs2)c2ccccc2n1	?	-8%	?	3%	3%[9.22 µM]
COC(=O)[C@@]1(Cc2ccc(F)cc2)[C@H]2c3cc(C(=O)N(C)C)n(Cc4ccccn4)c3C[C@H]2CN1C(=O)c1ccccc1	?	.	?	0%	.
CN[C@@H]1[C@H](O)[C@H](NC)[C@@H]2O[C@]3(O)C(=O)C[C@@H](C)O[C@H]3O[C@@H]2[C@H]1O	1%	8%	3%	.	-5%[9.22 µM]
COc1ccc(C2C(C#N)=C(N)N3C(=C2C#N)Sc2ccccc23)cc1 (stereo not given)	-4%	15%	-1%	28%	13µM*
CC(=O)NC(CCS(C)(=O)=O)C(=O)Nc1ccc(C)c(F)c1 (stereo not given)	1%	-6%	4%	0%	0%
O=C(c1cn(-c2ccccc2)nc1-c1ccccc1)N1CCOCC1	8%	-4%	-6%	-1%	3%
CCOC(=O)C1CCN(S(=O)(=O)c2cc(Br)cc3c2N(C(=O)C2CC2)CC3)CC1	?	3%	?	0%	-2%
O=C(NCC1CC1)[C@@H]1C[C@H]1[C@@H](NP(=O)(c1ccccc1)c1ccccc1)c1ccccc1	?	.	13µM*	0%	.
Cn1c(C(=O)OC(C(=O)NC2CCCC2)c2ccncc2)cc2sccc21 (stereo not given)	?	-3%	?	.	0%
CN1C[C@@H](C(=O)N[C@]2(C)O[C@]3(O)[C@H]4CCCN4C(=O)[C@H](Cc4ccccc4)N3C2=O)C[C@H]2c3cccc4[nH]cc(c34)C[C@@H]21	-10%	8%	-5%	0%	0%
CCNC(=O)[C@@H]1O[C@@H](n2cnc3c(N)nc(NCCc4ccc(CCC(=O)O)cc4)nc32)[C@H](O)[C@@H]1O	.	-6%	13%	0%	1%
CC(=O)O[C@H]1CC[C@@]2(C)[C@@H](CC[C@@]3(C)[C@H]2C(=O)C=C2[C@H]4C[C@](C)(C(=O)OCCN5CCCCC5)CC[C@]4(C)CC[C@@]23C)C1(C)C	-4%	1%	-3%	.	0%[9.22 µM]
CC(=O)N1CCN(c2ccccc2NC(=O)c2cc(Br)ccc2Cl)CC1	?	2%	32µM*	-2%	0%
COc1cccc(Cn2c(=O)c(C)nc3cnc(OCc4ccccc4)nc32)c1	?	-2%	16µM*	2%	2%[9.22 µM]
Cc1cccc(C)c1NC(=O)CSc1nnc(-c2ccoc2C)n1C	0%	5%	10%	.	-2%
O=C1C2=C(Nc3cc([N+](=O)[O-])ccc3N2)O[C@@H]1c1ccc([C@H]2OC3=C(Nc4ccc([N+](=O)[O-])cc4N3)C2=O)cc1	-3%[11.4 µM]	8%[9.17 µM]	5%[11.4 µM]	0%[9.22 µM]	0%[9.22 µM]
COC(=O)[C@@]1(Cc2ccc(F)cc2)[C@H]2c3cc(C(=O)N(C)C)n(Cc4cccc5ccccc45)c3C[C@H]2CN1C(=O)c1ccccc1	?	.	16µM*	-3%	.
Cc1cccn2c(=O)c(/C=N/O)c(N3CCCCC3)nc12	?	12%	16µM*	1%	0%
COc1cccc(C2NC(C(=O)O)CCC2C)c1 (stereo not given)	2%[11.4 µM]	.	-4%[11.4 µM]	6%[9.22 µM]	.
SMILES	TSHR agonist	UbGFP stabilizer	HEK293 cAMP cs	HBB splicing	GFP derepression
C[C@@H](c1ccccc1)N1C(=O)[C@H]2[C@@H]3[C@H](O)[C@H](O)CC(=O)[C@H]3CC[C@H]2C1=O	-3%[11.4 µM]	.	-1%[11.4 µM]	2%[9.22 µM]	.
Cc1ccccc1OCC(=O)Nc1ccccc1N1CCOCC1	?	10%	25µM*	1%[9.22 µM]	2%
CCCn1c(SCC(=O)Nc2nc3c(s2)CCCC3)nc2c1c(=O)n(C)c(=O)n2C	?	-1%	16µM*	0%[57.5 µM]	0%
CN1CCN(c2ncc3nc(-c4cccs4)c(=O)n(Cc4ccc(F)cc4)c3n2)CC1	?	?	?	?	4µM*
CC(C)(C)NC(=O)C(c1ccncc1)N(Cc1cccs1)C(=O)Cn1nnc(-c2cccs2)n1 (stereo not given)	?	-3%	20µM*	.	2%
COc1ccc2[nH]c(=O)c(C(c3nnnn3C(C)(C)C)N(Cc3ccco3)CC3CCCO3)cc2c1 (stereo not given)	?	-4%	16µM*	.	-1%
CCOC(=O)C1=C(C)Nc2ncnn2C1c1ccc2c(c1)OCO2 (stereo not given)	3.2µM*	7%	24%	0%	2%
Cc1cc(NC(=O)CSc2nnnn2C2CCCC2)no1	-5%	1%	3%	0%	-1%
Clc1ccc(OCc2nn3c(C4CCCCC4)nnc3s2)c(Cl)c1	?	-2%	32µM*	2%[0.369 µM]	2%
CCN(CC)S(=O)(=O)c1cccc(-c2nnc(SCCOc3ccc(Cl)cc3)o2)c1	?	-3%	?	-1%	3%
CC(O)COC(C)(C)C (stereo not given)	-14%	.	-8%	2%	.
CS(=O)(=O)Nc1cccc(-c2nc(Nc3ccc(F)cc3)c3ccccc3n2)c1	25µM*	-9%	19%	0%	-3%[9.22 µM]
C=C[C@@]1(C)CC(=O)[C@@]2(O)[C@@]3(C)[C@@H](O)CCC(C)(C)[C@@H]3[C@H](OC(=O)CCN(C)C)[C@H](OC(C)=O)[C@@]2(C)O1	?	12%	0.13µM*	.	-1%
O=C(NC1CCCC1)c1sc(=S)n2c1[nH]c(=O)c1ccccc12	?	-7%	?	-5%	-1%
O=C(CN1CCN(C2CCCCC2)CC1)Nc1ccccc1-c1ccccc1	?	3%	16µM*	0%[57.5 µM]	3%
Nc1nc(SCC(=O)N2CCCc3ccccc32)[nH]c(=O)c1-c1ccccc1	.	6%	24%	0%	0%
CC(=O)OCC1OC(C#CC2=CCCCC2)C=CC1OC(C)=O (stereo not given)	0%[11.4 µM]	.	-4%[11.4 µM]	1%[9.22 µM]	.

Screening data (PubChem)
